Test results: PubChem BioAssay (EPA / NIEHS)
Where “and” joins values, the source holds several entries; their conditions need not be identical. Equal values may be shown once. Records with an inconclusive call do not appear. A structure can be active in one record and inactive in another. Calls of active or inactive are those of the source. Rule for the calls, unless noted: active = hit-call score of the fitted dose curve at least 0.9, where 1 is the maximum; inactive = score below 0.9.

Key:
[1] = read-out: E-selectin (Homo sapiens) (UniProt P16581); experiment: BSK_SAg_Eselectin: BioMAP Diversity Plus: SAg Assay for Eselectin Biomarker Activity (AID 2283091); details: primary human HUVEC with PBMC; actives raise or lower the signal
In short: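 Endpoint values derive from bidirectional fitting relative to DMSO, using ELISA-measured E-selectin in a human vascular co-culture (umbilical vein endothelium plus PBMC) sampled 24 h after dosing.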

[2] = read-out: Monokine induced gamma interferon (MIG), CXCL9 (gene 4283); experiment: BSK_SAg_MIG: BioMAP Diversity Plus: SAg Assay for Monokine induced gamma interferon (MIG) Biomarker Activity (AID 2283092); details: primary human HUVEC with PBMC; actives raise or lower the signal
In short: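 Values reflect bidirectional fitting of ELISA-measured MIG against DMSO vehicle, taken 24 h after dosing of a co-culture of human umbilical vein endothelial cells and peripheral blood mononuclear cells.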

[3] = BSK_SAg_PBMCCytotoxicity: PBMC Cytotoxicity Assessment in the BioMAP Diversity Plus: SAg Assay (AID 2283093); details: primary human HUVEC with PBMC;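 note: PBMC viability measured as Alamar Blue reduction fluorescence at 546/580 nm; fitted both ways against DMSO so a hit may be loss or gain of signal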;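 for AC50: PBMC superantigen activated with SEB plus TSST-1 one hour after compound addition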
In short: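 Alamar Blue reduction (6 h, 546/580 nm) reports PBMC cytotoxicity after 90 h superantigen activation (SEB, TSST-1; 20 ng/mL final each) with 1 h compound pre-treatment. Gain or loss of signal fitted versus DMSO.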

[4] = read-out: Interleukin-8 (IL8), CXCL8 (gene 3576); experiment: BSK_SAg_IL8: BioMAP Diversity Plus: SAg Assay for Interleukin-8 (IL8) Biomarker Activity (AID 2283094); details: primary human HUVEC with PBMC; actives raise or lower the signal
In short: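 Chemicals were dosed onto a human endothelial–PBMC co-culture, and IL-8 was quantified by ELISA after 24 h. Both increases and decreases were fitted relative to DMSO.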

[5] = BSK_SAg_Proliferation: Cell Proliferation Assessment in the BioMAP Diversity Plus: SAg Assay (AID 2283095); details: primary human HUVEC with PBMC;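 note: relative cell number as total protein by SRB absorbance in sub-confluent culture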
In short: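 Absorbance of sulforhodamine B at 560 nm reports total protein in a human vascular endothelial/PBMC co-culture after 96 h chemical exposure. Gain or loss of signal is fitted in both directions against DMSO.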

[6] = BSK_SAg_SRB: Viability Assessment in the BioMAP Diversity Plus: SAg Assay (AID 2283096); details: primary human HUVEC with PBMC;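 note: cells read one day after compound addition; hits may be either gain or loss of signal compared with DMSO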
In short: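 This overt-cytotoxicity endpoint quantifies protein in human endothelial/PBMC co-cultures at 24 h using SRB absorbance (560 nm) after trichloroacetic acid fixation. Values reflect signal change from the DMSO negative control, fitted bidirectionally.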

[7] = target: human CYP1A1, CYP1A1 (gene 1543) (UniProt P04798); experiment: NVS_ADME_hCYP1A1: NovaScreen (NVS) CYP450-related Enzyme Activity (ADME) Assay for human CYP1A1 (AID 2283100; active = hit-call score of the fitted dose curve at least 0.9, where 1 is the maximum)
In short: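 Inhibition of recombinant CYP1A1 turnover was assessed fluorometrically in a biochemical format 1 h after compound exposure. Testing began at 10 uM in duplicate and progressed to concentration series reaching 20 uM, with on-plate positive and negative controls.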

[8] = target: human CYP2B6, CYP2B6 (gene 1555) (UniProt P20813); experiment: NVS_ADME_hCYP2B6: NovaScreen (NVS) CYP450-related Enzyme Activity (ADME) Assay for human CYP2B6 (AID 2283101; active = hit-call score of the fitted dose curve at least 0.9, where 1 is the maximum)
Procedure: NVS_ADME_hCYP2B6 is a biochemical, single-readout assay that uses extracted gene-proteins in a cell-free assay. Measurements were taken 1 hour after chemical dosing in a 96-well plate.NVS_ADME_hCYP2B6 is one of one assay component(s) measured or calculated from the NVS_ADME_hCYP2B6 assay. It is designed to make measurements of enzyme activity, a form of enzyme reporter, as detected with fluorescence intensity signals by Fluorescence technology.Data from the assay component NVS_ADME_hCYP2B6 was analyzed into 1 assay endpoint. This assay endpoint, NVS_ADME_hCYP2B6, was analyzed in the positive analysis fitting direction relative to Acetonitrile as the negative control and baseline of activity. Using a type of enzyme reporter, loss-of-signal activity can be used to understand changes in the enzymatic activity as they relate to the gene CYP2B6. Furthermore, this assay endpoint can be referred to as a primary readout, because this assay has produced multiple assay endpoints where this one serves a enzymatic activity function. To generalize the intended target to other relatable targets, this assay endpoint is annotated to the cyp intended target family, where the subfamily is xenobiotic metabolism.
Binding assays used specific radioligands (tritiated, iodinated) with non-radioactive competitive displacement ligands in agonist or antagonist protocols (as indicated) and various reference compounds and inhibitors to titrate specific binding to receptors and transporters. Most enzyme assays (CYPs, kinases, phosphatases, proteases, HDACs) used recombinant protein and specific substrates (fluorescence mostly, some colorimetric and radioactive) and inhibitors, followed by a biochemical separation of substrate and product. All assays for the biochemical HTS were initially run in duplicate at a single concentration (10 uM for CYP450 assays and 25 uM for all others). […] Each assay was run with positive and negative controls, and concurrent controls on every plate. The follow-up (secondary) screen tested active chemical-pairs in concentration series, as well as a few additional assays not tested in the primary screen, some selected negative inactives, and several cases re-run in the concentration series for confirmatory purposes.

[9] = target: human CYP1A2, CYP1A2 (gene 1544) (UniProt P05177); experiment: NVS_ADME_hCYP1A2: NovaScreen (NVS) CYP450-related Enzyme Activity (ADME) Assay for human CYP1A2 (AID 2283102; active = hit-call score of the fitted dose curve at least 0.9, where 1 is the maximum;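 for AC50: fluorescence from turnover of a fluorogenic substrate by recombinant insect-cell CYP1A2; potency for inhibition since loss of fluorescence marks reduced CYP1A2 activity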)
In short: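 Inhibition scored as decrease in fluorescent product versus acetonitrile negative control. Enzyme: insect-cell recombinant human CYP1A2, substrate-specific, cell-free. Reading at 0.5 h; 10 uM duplicate initial screen with positive and negative controls on every plate.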

Measured: AC50

Chain of human CYP1A1, CYP1A1 (gene 1543) (P04798 whole entry, looked up): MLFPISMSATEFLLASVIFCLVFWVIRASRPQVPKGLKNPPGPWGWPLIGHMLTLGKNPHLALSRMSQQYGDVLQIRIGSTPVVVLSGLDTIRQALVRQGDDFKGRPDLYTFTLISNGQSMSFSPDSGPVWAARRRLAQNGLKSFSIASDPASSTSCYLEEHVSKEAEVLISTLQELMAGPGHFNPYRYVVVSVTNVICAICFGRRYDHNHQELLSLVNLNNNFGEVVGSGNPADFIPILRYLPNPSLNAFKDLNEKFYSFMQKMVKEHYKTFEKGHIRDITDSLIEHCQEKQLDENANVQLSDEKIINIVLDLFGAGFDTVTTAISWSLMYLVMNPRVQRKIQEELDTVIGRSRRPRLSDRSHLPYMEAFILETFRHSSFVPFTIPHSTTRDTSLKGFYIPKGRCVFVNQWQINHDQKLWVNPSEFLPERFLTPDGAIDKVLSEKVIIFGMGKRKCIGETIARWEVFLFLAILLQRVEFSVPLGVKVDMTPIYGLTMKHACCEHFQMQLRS
Chain of human CYP1A2, CYP1A2 (gene 1544) (P05177 whole entry, looked up): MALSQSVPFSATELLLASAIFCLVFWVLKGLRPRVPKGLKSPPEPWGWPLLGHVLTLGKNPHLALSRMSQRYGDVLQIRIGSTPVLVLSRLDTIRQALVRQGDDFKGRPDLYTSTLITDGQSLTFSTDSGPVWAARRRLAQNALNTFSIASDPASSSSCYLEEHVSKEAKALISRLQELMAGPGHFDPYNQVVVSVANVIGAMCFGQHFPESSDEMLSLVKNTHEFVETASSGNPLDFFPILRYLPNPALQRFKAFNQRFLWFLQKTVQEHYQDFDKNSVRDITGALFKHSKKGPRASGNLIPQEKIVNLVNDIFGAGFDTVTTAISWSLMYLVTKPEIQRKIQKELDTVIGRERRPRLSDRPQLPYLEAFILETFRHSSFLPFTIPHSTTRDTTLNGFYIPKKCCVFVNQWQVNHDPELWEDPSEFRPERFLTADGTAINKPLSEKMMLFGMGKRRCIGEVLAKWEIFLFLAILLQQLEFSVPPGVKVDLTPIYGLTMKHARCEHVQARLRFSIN
Chain of E-selectin (Homo sapiens) (P16581 whole entry, looked up): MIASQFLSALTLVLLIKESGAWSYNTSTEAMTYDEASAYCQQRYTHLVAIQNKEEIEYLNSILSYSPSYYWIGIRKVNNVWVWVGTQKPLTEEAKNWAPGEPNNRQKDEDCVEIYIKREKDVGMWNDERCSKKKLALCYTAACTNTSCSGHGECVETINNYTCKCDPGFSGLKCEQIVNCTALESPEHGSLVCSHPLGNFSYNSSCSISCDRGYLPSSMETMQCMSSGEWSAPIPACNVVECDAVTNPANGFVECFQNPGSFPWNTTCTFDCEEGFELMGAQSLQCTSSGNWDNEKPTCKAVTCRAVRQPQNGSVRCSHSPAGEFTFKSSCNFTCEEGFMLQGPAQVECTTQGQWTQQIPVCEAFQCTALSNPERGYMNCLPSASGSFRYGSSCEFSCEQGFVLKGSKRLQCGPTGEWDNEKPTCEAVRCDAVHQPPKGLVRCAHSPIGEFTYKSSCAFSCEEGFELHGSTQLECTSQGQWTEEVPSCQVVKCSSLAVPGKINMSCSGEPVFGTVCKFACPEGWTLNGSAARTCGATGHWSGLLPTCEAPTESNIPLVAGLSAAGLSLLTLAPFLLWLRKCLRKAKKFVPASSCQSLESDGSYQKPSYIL
Chain of human CYP2B6, CYP2B6 (gene 1555) (P20813 whole entry, looked up): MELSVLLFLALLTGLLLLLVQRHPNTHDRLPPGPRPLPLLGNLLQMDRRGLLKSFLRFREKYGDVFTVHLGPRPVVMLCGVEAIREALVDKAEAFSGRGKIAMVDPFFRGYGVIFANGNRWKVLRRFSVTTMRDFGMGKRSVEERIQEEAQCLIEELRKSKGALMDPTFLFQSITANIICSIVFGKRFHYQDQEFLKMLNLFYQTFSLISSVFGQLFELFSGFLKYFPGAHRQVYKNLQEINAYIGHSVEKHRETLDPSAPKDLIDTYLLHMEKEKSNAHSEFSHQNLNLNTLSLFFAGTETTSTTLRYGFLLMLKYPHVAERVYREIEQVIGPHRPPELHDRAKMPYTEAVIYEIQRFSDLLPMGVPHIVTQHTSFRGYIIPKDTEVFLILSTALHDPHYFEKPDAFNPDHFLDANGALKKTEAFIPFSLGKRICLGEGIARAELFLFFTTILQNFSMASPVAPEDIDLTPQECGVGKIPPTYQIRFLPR

Brc1ccc(Oc2ccccc2)cc1
inactive: [1] | [2] | [3] | [4] | [5]

ClC1=C(Cl)C2(Cl)C3C(Cl)C=CC3C1(Cl)C2(Cl)Cl (stereo not given)
active: [1] 31.1 µM | [2] 36.8 µM | [3] 13 µM | [4] 27.9 µM

ClC1=C(Cl)[C@]2(Cl)[C@H]3[C@H]([C@@H]4C=C[C@H]3C4)[C@@]1(Cl)C2(Cl)Cl
active: [1] 32.7 µM | [2] 35 µM | [3] 15.4 µM | [4] 30.9 µM | [5] 15 µM | [6] 25.8 µM

Clc1ccc(C(c2ccc(Cl)cc2)C(Cl)Cl)cc1
active: [1] 28.9 µM | [2] 35.6 µM | [3] 14.3 µM | [4] 29 µM

OCCCl
inactive: [1] | [2] | [3] | [4]

C[C@]12C=CC3=C4CCC(=O)C=C4CC[C@H]3[C@@H]1CC[C@@H]2O
inactive: [1] | [2] | [3] | [4]

O=Cc1ccco1
inactive: [1] | [2] | [3] | [4] | [5]

COc1cc(C=O)cc2c1[C@H](COC(N)=O)[C@]1(OC(C)=O)ON2C[C@H]2[C@@H]1N2C(C)=O
active: [1] 21.4 µM | [2] 28.7 µM | [3] 4.25 µM | [4] 8.56 µM | [5] 0.402 µM

Cc1ccc(N=C=O)cc1N=C=O
inactive: [1] | [2] | [3] | [4]
active: [5] 10.5 µM

CCCSC(=O)N(CCC)CCC
inactive: [1] | [2] | [3] | [4]

O=[N+]([O-])c1ccc(Oc2ccc(Cl)cc2Cl)cc1
inactive: [2] | [3]
active: [1] 27.4 µM | [4] 33.9 µM

CCC12COCN1COC2
inactive: [1] | [2] | [3] | [4] | [5] | [6]

Clc1ccc(C(c2ccc(Cl)cc2)C(Cl)(Cl)Cl)cc1
active: [1] 38.2 µM | [2] 35.1 µM | [3] 15.5 µM | [4] 17 µM | [5] 12.7 µM

N#CC(Br)Br
inactive: [1] | [2] | [3] | [4] | [5] | [6]

C1=Cc2cccc3cccc1c23
inactive: [1] | [2] | [3] | [4] | [5]

COC(=O)Nc1nc2ccccc2[nH]1
inactive: [1] | [2] | [3] | [4]

OCCOCCO
inactive: [1] | [2] | [3] | [4]

CCCCCCCCCCCCCN1CC(C)OC(C)C1 (stereo not given)
inactive: [1] | [2] | [3] | [4]

ClCCOCCCl
inactive: [1] | [2] | [3] | [4]

CCC[CH2][Sn]([Cl])([CH2]CCC)[CH2]CCC
active: [1] 0.148 µM | [2] 0.148 µM | [3] 0.148 µM | [4] 0.148 µM | [5] 0.148 µM

CCC(C)c1ccc(O)cc1 (stereo not given)
inactive: [1] | [2] | [3] | [4] | [5] | [6]

Cc1ccc(N)c(N)c1
active: [1] 4.36 µM
inactive: [2] | [3] | [4] | [5]

Nc1ccc([N+](=O)[O-])cc1
inactive: [1] | [2] | [3] | [4] | [5]

CNC(=O)Oc1cccc2c1OC(C)(C)C2
inactive: [1] | [2] | [3] | [4]

OCCCBr
inactive: [1] | [2] | [3] | [4]

Nc1cc(Cl)cc(C(=O)O)c1Cl
inactive: [1] | [2] | [3] | [4] | [5] | [6]

Cc1ccc([N+](=O)[O-])cc1
inactive: [1] | [2] | [3] | [4] | [5]

Cc1cc(N=Nc2ccccc2C)ccc1N
active: [1] 4.75 µM | [4] 29.2 µM | [5] 29.2 µM | [6] 9.88 µM | [7] 5.4 µM | [8] 1.71 µM | [9] 0.858 µM
inactive: [2] | [3]

Nc1ccc(Oc2ccc(N)cc2)cc1
active: [8] 2.57 µM
inactive: [1] | [2] | [3] | [4] | [5] | [6] | [7]

CC(C)(C)OOC(=O)c1ccccc1
inactive: [2] | [3] | [4]

CC(C)(C)OOC(C)(C)CCC(C)(C)OOC(C)(C)C
inactive: [2] | [3] | [4] | [5]

Clc1ccc(Cl)c(Cl)c1
inactive: [2] | [3] | [4] | [5] | [6]

Cc1ccc(N)cc1
inactive: [1] | [2] | [3] | [4] | [6]

c1ccc(C2CO2)cc1 (stereo not given)
inactive: [1] | [2] | [3] | [4] | [6]

O=P(OCCCl)(OCCCl)OCCCl
inactive: [1] | [2] | [3] | [4] | [6]

CCOc1cccc(C2(N3CCN(c4ccccc4)CC3)CCC(C)CC2)c1 (stereo not given)
inactive: [1] | [2] | [3] | [4] | [5] | [9]

CO[C@@H]1[C@H](OC(=O)NC(=O)CCl)CC[C@]2(CO2)[C@H]1[C@@]1(C)O[C@@H]1CC=C(C)C
inactive: [2] | [3]
active: [4] 2.58 µM

O=[N+]([O-])C(Br)(CO)CO
active: [1] 24.7 µM | [2] 39.1 µM | [3] 22.5 µM | [4] 27.6 µM | [5] 8.35 µM | [7] 12.7 µM | [9] 3.15 µM

CC(O)CCO (stereo not given)
inactive: [2] | [3] | [4] | [5]

CCCCCOC(=O)c1ccccc1C(=O)OCCCCC
active: [1] 32.4 µM | [4] 30.8 µM | [6] 32.4 µM
inactive: [2] | [3]

CCNS(=O)(=O)C(F)(F)C(F)(F)C(F)(F)C(F)(F)C(F)(F)C(F)(F)C(F)(F)C(F)(F)F
inactive: [2] | [3] | [4] | [6]
active: [2] 49.1 µM | [3] 48 µM | [4] 30 µM | [6] 43.3 µM and 51.2 µM

CCCCC(CC)COC(=O)c1ccc(C(=O)OCC(CC)CCCC)c(C(=O)OCC(CC)CCCC)c1 (stereo not given)
inactive: [1] | [2] | [3] | [4] | [6]
